# PubChem BioAssay AID493049 (Broad Institute, 2011)
# Measured potencies and affinities stand elsewhere. Unmarked numbers belong to inactive results.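 Rule for the calls: active = viability loss with half-max dose at or under ten times the top valid dose tested; inconclusive = flat 30 to 70% loss, or poor curve fit; inactive = flat within 30%, weak potency, or gain.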
# Experiment: DRD BJ cell killing, Ras synthetic lethality – DRD BJ fibroblasts, HRASV12, dry powder, dose response (AID 493049)
# Details: DRD engineered BJ fibroblasts (HRASV12) viability, Alamar Blue, 48 h; series mostly up to 45 µM; activity change, negative = viability loss: at the top concentration
row,SMILES,"activity change, negative = viability loss"
1,COc1ccc(N(C(=O)[C@@H](C)Cl)C(C(=O)NCCc2ccccc2)c2cccs2)cc1Cl (stereo partly specified),-1.66%
2,CCC(=O)N(c1ccc(OC)c(Cl)c1)C(C(=O)NCCc1ccccc1)c1cccs1 (stereo unspecified),-1.22%
3,COc1ccc(N(C(=O)CO)C(C(=O)NCCc2ccccc2)c2cccs2)cc1Cl (stereo unspecified),2.17%
4,COc1ccc(N(C(=O)CSc2ncccn2)C(C(=O)NCCc2ccccc2)c2cccs2)cc1Cl (stereo unspecified),-2.6% [at 38 µM]
5,COCC(=O)N(c1ccc(OC)c(Cl)c1)C(C(=O)NCCc1ccccc1)c1cccs1 (stereo unspecified),-0.438%
6,O=C(c1[nH]ncc1[N+](=O)[O-])N1CCN(C(c2ccccc2)c2ccccc2)CC1,-3.84%
